A short description of assay [1]: Quantitative High-Throughput drug screen in 47 multiple myeloma cell lines against the NCATS MIPE library collection: LP1_DSMZ cell viability assay (AID 1918982). Also: nearly all actives have a fitted effect of over 35% in size. Also: potency is read from the fitted curve at half-maximal effect. In outline:
(§1)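 Myeloma cells (500/well) treated with MIPE 4.0 compounds for 48 h at 37 °C, 5% CO2. Viability read as ATP via CellTiter-Glo luminescence after 5 min at RT; DMSO-only wells = 100%, media-only = 0% viability.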

Assay [2] in a line: Quantitative High-Throughput drug screen in 47 multiple myeloma cell lines against the NCATS MIPE library collection: KMS28PE_JCRB cell viability assay (AID 1918983). Also: nearly all actives have a fitted effect of over 35% in size. Also: potency is read from the fitted curve at half-maximal effect. In outline: as §1
Assay [3] can be described thus: Quantitative High-Throughput drug screen in 47 multiple myeloma cell lines against the NCATS MIPE library collection: KMS34_JCRB cell viability assay (AID 1918985). Also: nearly all actives have a fitted effect of over 40% in size. Also: potency is read from the fitted curve at half-maximal effect. In outline: as §1
Assay [4] can be described thus: Quantitative High-Throughput drug screen in 47 multiple myeloma cell lines against the NCATS MIPE library collection: OCIMY5_PLB cell viability assay (AID 1918988). Also: nearly all actives have a fitted effect of over 65% in size. Also: potency is read from the fitted curve at half-maximal effect. A digest of the protocol:
as §1

The nature of assay [5]: Quantitative High-Throughput drug screen in 47 multiple myeloma cell lines against the NCATS MIPE library collection: OPM1_PLB cell viability assay (AID 1918989). Also: nearly all actives have a fitted effect of over 40% in size. Also: potency is read from the fitted curve at half-maximal effect. A digest of the protocol: as §1
Assay [6] can be described thus: Quantitative High-Throughput drug screen in 47 multiple myeloma cell lines against the NCATS MIPE library collection: XG6_PLB cell viability assay (AID 1919865). Also: nearly all actives have a fitted effect of over 40% in size. Also: potency is read from the fitted curve at half-maximal effect. In outline: as §1
Assay [7] is described as follows: Quantitative High-Throughput drug screen in 47 multiple myeloma cell lines against the NCATS MIPE library collection: XG1_PLB cell viability assay (AID 1919866). Also: nearly all actives have a fitted effect of over 35% in size. Also: potency is read from the fitted curve at half-maximal effect. In outline:
as §1

Assay [8] can be described thus: Quantitative High-Throughput drug screen in 47 multiple myeloma cell lines against the NCATS MIPE library collection: VP6_DJ cell viability assay (AID 1919867). Also: nearly all actives have a fitted effect of over 40% in size. Also: potency is read from the fitted curve at half-maximal effect. In outline:
as §1

Assay [9] in a line: Quantitative High-Throughput drug screen in 47 multiple myeloma cell lines against the NCATS MIPE library collection: UTMC2_PLB cell viability assay (AID 1919868). Also: nearly all actives have a fitted effect of over 55% in size. Also: potency is read from the fitted curve at half-maximal effect. Conditions: CellTiter-Glo ATP luminescence, 48 h; viability (% of DMSO control): at 45.8 µM (top of the series). A digest of the protocol:
as §1
A general note: Cellular ATP, detected with luciferase, serves as a proxy for viable cell number.

A short description of assay [10]: Quantitative High-Throughput drug screen in 47 multiple myeloma cell lines against the NCATS MIPE library collection: PE2_PLB cell viability assay (AID 1919869). Also: nearly all actives have a fitted effect of over 35% in size. Also: potency is read from the fitted curve at half-maximal effect. A digest of the protocol:
as §1

Assay [11] in a line: Quantitative High-Throughput drug screen in 47 multiple myeloma cell lines against the NCATS MIPE library collection: OPM2_DSMZ cell viability assay (AID 1919872). Also: nearly all actives have a fitted effect of over 30% in size. In outline: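 Relative luminescence from CellTiter-Glo served as the viability signal, referenced to DMSO-treated (100%) and cell-free medium (0%) controls. Treatment lasted 48 hours at 37C with 500 cells per well.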

A short description of assay [12]: Quantitative High-Throughput drug screen in 47 multiple myeloma cell lines against the NCATS MIPE library collection: KMS11_JCRBsus cell viability assay (AID 1919873). Also: nearly all actives have a fitted effect of over 50% in size. Also: potency is read from the fitted curve at half-maximal effect. In outline: as §1
Assay [13] is described as follows: Quantitative High-Throughput drug screen in 47 multiple myeloma cell lines against the NCATS MIPE library collection: KMS28BM_JCRB cell viability assay (AID 1919874). Also: nearly all actives have a fitted effect of over 35% in size. Also: potency is read from the fitted curve at half-maximal effect. In outline:
as §1

The nature of assay [14]: Quantitative High-Throughput drug screen in 47 multiple myeloma cell lines against the NCATS MIPE library collection: L363_DSMZ cell viability assay (AID 1918984). Also: nearly all actives have a fitted effect of over 40% in size. A digest of the protocol:
as §1

Assay [15] is described as follows: Quantitative High-Throughput drug screen in 47 multiple myeloma cell lines against the NCATS MIPE library collection: SKMM1_PLB cell viability assay (AID 1919863). Also: nearly all actives have a fitted effect of over 35% in size. Also: potency is read from the fitted curve at half-maximal effect. Conditions: SKMM1 myeloma viability, CellTiter-Glo ATP, 48 h; viability: stronger effect = lower value. In outline: as §1
A short description of assay [16]: Quantitative High-Throughput drug screen in 47 multiple myeloma cell lines against the NCATS MIPE library collection: PCM6_Riken cell viability assay (AID 1919870). Also: nearly all actives have a fitted effect of over 30% in size. Also: potency is read from the fitted curve at half-maximal effect. In outline:
as §1

A short description of assay [17]: Quantitative High-Throughput drug screen in 47 multiple myeloma cell lines against the NCATS MIPE library collection: RPMI8226_ATCC cell viability assay (AID 1919871). Also: nearly all actives have a fitted effect of over 30% in size. Also: potency is read from the fitted curve at half-maximal effect. In outline:
as §1

Assay [18] is described as follows: Quantitative High-Throughput drug screen in 47 multiple myeloma cell lines against the NCATS MIPE library collection: OCIMY7_PLB cell viability assay (AID 1918987). Also: nearly all actives have a fitted effect of over 65% in size. Also: potency is read from the fitted curve at half-maximal effect. A digest of the protocol:
as §1

Assay [19] is described as follows: Quantitative High-Throughput drug screen in 47 multiple myeloma cell lines against the NCATS MIPE library collection: U266_ATCC cell viability assay (AID 1919864). Also: nearly all actives have a fitted effect of over 35% in size. Also: potency is read from the fitted curve at half-maximal effect. In outline: as §1

Results on 15 molecules are retold here after PubChem BioAssay (NCATS).

By viability is commonly meant a read-out of living cells in per cent, often relative to untreated cells.

Values joined by “and” are separate entries in the source; they are usually repeats but may differ in a detail not shown here. Equal values may be shown once. Records with an inconclusive call do not appear. Unmarked numbers belong to inactive results. Active and inactive are the calls of the source. Calls follow the shape of the dose curve; as a rule, active = well fitted cell-killing curve with a large enough effect; inconclusive = small, poorly fitted or top-dose-only effect, or effect the other way; inactive = no such curve, though single readings can be large or run the other way.

Take `CNC[C@H](O)c1cccc(O)c1`: the Potency result in assay [1], in assay [2], in assay [3], in [5], in assay [6] and in assay [7] was “inactive” in each case. Further, the Potency result in assay [10], in assay [11], in assay [12] and in [13] was “inactive” in each case. Moreover, the Potency in assay [4] is 0.332 µM (active); in assay [8], 1.32 µM (active); in assay [9], 0.0021 µM (active).
For the molecule `CCCCNc1cc(C(=O)O)cc(S(N)(=O)=O)c1Oc1ccccc1`, the Potency result in [1], in assay [2], in [14], in [3], in assay [5] and in assay [7] was “inactive” in each case. Further, the Potency result in assay [8], in assay [10], in assay [16], in [17] and in assay [11] was “inactive” in each case. For the same molecule, the viability in assay [15] is 158%.
Regarding `CCn1cc(C(=O)O)c(=O)c2cc(F)c(N3CCNC(C)C3)c(F)c21` (configuration not stated), the Potency entry in assay [1], in assay [2], in assay [14], in assay [3], in [4] and in assay [6] was “inactive” in each case. Also, the Potency result in assay [7], in assay [8], in assay [10], in [16], in assay [17] and in [11] was “inactive” each time. Besides, the Potency entry in assay [12] and in [13] was “inactive” each time. Further, the Potency in assay [5] is 11.8 µM (active). For the same molecule, the viability in assay [15] was 140%.
As to `CCN(c1ccccc1)c1cc(NC)[n+](C)c(C)n1`, the Potency entry in assay [1], in [2], in assay [5], in assay [7], in [8] and in assay [9] was “inactive” each time. The Potency result in assay [10], in [16], in assay [17], in assay [11] and in assay [12] was “inactive” each time. Moreover, the Potency in [3] is 26.4 µM (active); in [4], 20.9 µM (active).
With `COCCNCCCn1c(C(=O)CF)c(-c2ccc(C)cc2)c2c(N)ncnc21`, the Potency in assay [1] is 7.43 µM (active); in [3], 16.6 µM (active); in assay [10], 14.8 µM (active); in [16] it was 10.5 µM (active). The Potency entry in assay [2] and in [11] was “inactive” in each case.
For the molecule `COc1ccc(C2=N[C@H](c3ccc(Cl)cc3)[C@H](c3ccc(Cl)cc3)N2C(=O)N2CCNC(=O)C2)c(OC(C)C)c1`, the Potency entry in [1], in assay [2] and in [11] was “inactive” each time. Moreover, the Potency in [18] is 8.33 µM (active); in [4], 18.7 µM (active); in assay [15] it was 5.9 µM (active); in assay [19], 20.9 µM (active); in assay [6], 2.64 µM (active); in assay [17], 20.9 µM (active). For the same molecule, the Potency in [12] and in assay [13] was 16.6 µM (active) each time.
Consider `S=C(NCc1ccc2c(c1)OCO2)N1CCN(c2ncnc3c2oc2ccccc23)CC1`, for which the Potency in assay [1] is 2.7 µM (active); in [2], 6.05 µM (active); in assay [18], 4.29 µM (active); in assay [4], 9.59 µM (active); in assay [5], 2.41 µM (active); in assay [6] it was 2.41 µM (active). Also, the Potency in assay [7] is 0.96 µM (active); in assay [8], 0.96 µM (active); in assay [10], 6.79 µM (active); in assay [12] it was 1.52 µM (active); in [13] it was 1.36 µM (active). Also, the Potency result in assay [3] was “inactive”.
`OC(CCN1CCCCC1)(c1ccccc1)C1CC2C=CC1C2` (configuration not stated): the Potency result in assay [1], in assay [2], in assay [3], in [4], in assay [5] and in assay [6] was “inactive” in each case. The Potency entry in assay [7], in assay [8], in assay [10], in [16], in [11] and in assay [13] was “inactive” in each case.
In the case of `COc1ccc([C@@H]2CC(=O)c3c(O)cc(O[C@@H]4O[C@H](CO[C@@H]5O[C@@H](C)[C@H](O)[C@@H](O)[C@@H]5O)[C@@H](O)[C@H](O)[C@@H]4O)cc3O2)cc1O`, the Potency entry in assay [1], in assay [2], in [14], in assay [3], in assay [5] and in [8] was “inactive” each time. Further, the Potency result in assay [10], in [16], in [17], in assay [11], in [12] and in [13] was “inactive” in each case. The Potency in assay [18] is 6.62 µM (active); in [4], 13.2 µM (active). In addition, the viability in assay [15] was 111% and 110%.
On to `O=C(NOC[C@H](O)CO)c1ccc(F)c(F)c1Nc1ccc(I)cc1F`, for which the Potency entry in assay [1], in assay [4], in assay [16], in assay [12] and in assay [13] was “inactive” throughout. Moreover, the Potency is 2.96 µM (active) in assay [2]; 0.0148 µM (active) in [18]; 1.48 µM (active) in assay [5]; 16.6 µM (active) in assay [19]; 0.0296 µM (active) in assay [7]; 0.0372 µM (active) in [8]. Besides, the values for the Potency in [10] and in assay [17] were 0.0662 µM (active) and 0.0296 µM (active), respectively.
With `O=c1n(CCCN2CCN(c3cccc(Cl)c3)CC2)nc2ccccn12`, the Potency result in assay [1], in [2], in assay [14], in assay [3], in assay [5] and in [9] was “inactive” throughout. The Potency entry in [10], in assay [16], in [17], in assay [11] and in [12] was “inactive” each time.
For the molecule `Clc1cccc(Cl)c1NC1=NCCN1`, the Potency result in assay [1], in [2], in assay [3], in [4], in [5] and in assay [19] was “inactive” each time. Moreover, the Potency entry in assay [6], in [7], in [10], in assay [16], in [11] and in assay [13] was “inactive” in each case. For the same molecule, the Potency in [8] is 5.26 µM (active).
On to `CNCc1ccc(-c2[nH]c3cc(F)cc4c3c2CCNC4=O)cc1`, for which the Potency result in assay [1], in assay [2], in assay [14], in assay [3], in [4] and in [5] was “inactive” throughout. Further, the Potency result in [10], in assay [17] and in assay [11] was “inactive” in each case.
In the case of `COc1nc(-c2ccc3c(c2)OCO3)n(-c2ccc(NC(=O)CSc3ccccc3)cc2)n1`, the Potency entry in [1], in assay [3], in assay [6], in assay [10], in assay [11] and in [12] was “inactive” throughout. The values for the Potency in assay [2] and in assay [19] were 14.8 µM (active) and 5.26 µM (active), respectively. In addition, the viability in assay [15] is 123%.
For the molecule `NS(=O)(=O)c1cc2c(cc1Cl)NC=NS2(=O)=O`, the Potency result in assay [1], in assay [2], in assay [14], in assay [3], in [18] and in [4] was “inactive” each time. In addition, the Potency result in assay [19], in assay [8], in assay [10], in assay [17], in assay [11] and in [13] was “inactive” throughout.
